Values joined by “and” are separate entries in the source; they are usually repeats but may differ in a detail not shown here. Identical values can stand only once. Out of some 400,000 compounds screened, about 2,100 (0.53%) were called active. Not shown: some 14% with an inconclusive outcome. The rule behind the calls is not given here. The list comes from a sample in which actives are over-represented; it also holds similar structures and randomly drawn compounds.
Target: Ataxin-2 (Homo sapiens) (UniProt Q99700)
Sequence (Q99700 whole entry): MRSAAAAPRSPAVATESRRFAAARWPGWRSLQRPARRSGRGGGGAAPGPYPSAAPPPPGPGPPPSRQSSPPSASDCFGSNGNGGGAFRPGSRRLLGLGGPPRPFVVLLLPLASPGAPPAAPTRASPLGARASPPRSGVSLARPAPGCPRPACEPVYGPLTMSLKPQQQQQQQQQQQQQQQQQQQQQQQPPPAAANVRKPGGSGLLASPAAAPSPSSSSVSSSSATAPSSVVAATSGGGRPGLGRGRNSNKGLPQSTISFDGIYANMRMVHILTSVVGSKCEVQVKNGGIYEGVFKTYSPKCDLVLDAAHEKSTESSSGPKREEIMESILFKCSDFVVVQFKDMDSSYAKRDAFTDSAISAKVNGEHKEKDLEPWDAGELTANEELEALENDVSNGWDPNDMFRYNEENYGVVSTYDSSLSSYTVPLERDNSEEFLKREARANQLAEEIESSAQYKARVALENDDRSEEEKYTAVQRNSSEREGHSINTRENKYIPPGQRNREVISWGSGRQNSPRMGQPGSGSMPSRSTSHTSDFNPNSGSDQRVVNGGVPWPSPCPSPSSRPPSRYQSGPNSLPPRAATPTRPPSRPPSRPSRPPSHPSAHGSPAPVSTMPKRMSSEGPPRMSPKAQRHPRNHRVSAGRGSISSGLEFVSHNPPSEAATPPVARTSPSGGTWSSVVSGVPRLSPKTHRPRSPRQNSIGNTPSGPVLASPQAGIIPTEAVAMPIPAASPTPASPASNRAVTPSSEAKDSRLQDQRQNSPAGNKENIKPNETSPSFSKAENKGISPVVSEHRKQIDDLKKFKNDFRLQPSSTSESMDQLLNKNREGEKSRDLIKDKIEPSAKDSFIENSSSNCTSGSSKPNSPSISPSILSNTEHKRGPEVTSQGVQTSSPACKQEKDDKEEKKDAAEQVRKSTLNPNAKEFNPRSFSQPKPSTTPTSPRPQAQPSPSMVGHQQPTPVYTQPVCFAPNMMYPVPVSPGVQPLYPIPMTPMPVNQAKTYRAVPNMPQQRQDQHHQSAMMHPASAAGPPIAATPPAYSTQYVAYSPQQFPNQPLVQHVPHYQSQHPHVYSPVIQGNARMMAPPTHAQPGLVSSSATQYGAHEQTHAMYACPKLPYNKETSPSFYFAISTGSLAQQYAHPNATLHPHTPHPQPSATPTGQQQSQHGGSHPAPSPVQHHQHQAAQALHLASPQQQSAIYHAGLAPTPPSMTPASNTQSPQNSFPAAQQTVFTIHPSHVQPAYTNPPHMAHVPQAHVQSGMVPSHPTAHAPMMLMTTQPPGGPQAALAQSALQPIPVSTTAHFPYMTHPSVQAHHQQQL
Experiment: qHTS for Inhibitors of ATXN expression.
Assay type: functional

SMILES	Potency
CSc1ccc(CN(C)CC(=O)Nc2ccc(C)cc2Br)cc1	inactive
COC(=O)c1ccc2nc(C3CCCCC3)c(CC(C)(C)C)n2c1	39.8 µM (active)
Cc1ccc(C)c(Oc2coc3cc(O)ccc3c2=O)c1	inactive
CCOc1ccccc1NC(=O)/C=C/C(N)=O	39.8 µM (active)
CCCCCC(=O)N1C[C@@H](n2cc(-c3ccc(F)cc3)nn2)[C@H](O)C[C@@H]1c1ccc(Cl)cc1	31.6 µM (active)
O=C(Nc1ccc2c(c1)OCCO2)c1cccc2nc3ccccc3nc12	35.5 µM (active)
Cc1sc2ncn(CC(=O)NCC3COc4ccccc4O3)c(=O)c2c1S(=O)(=O)N1CCCCC1 (stereo not drawn)	inactive
CCCCn1/c(=N\C(=O)c2ccco2)c(C(=O)OCC)cc2c(=O)n3cccc(C)c3nc21	inactive
CCc1cc(=O)oc2c(C)c(O[C@@H]3O[C@H](CO)[C@@H](O)[C@H](O)[C@H]3O)ccc12	inactive
CC(C)OC(=O)c1ccc(NCc2cc(O)ccc2O)cc1	29.9 µM (active)
COc1ccc(NC(=O)N(C)[C@H]2C[C@H]3c4[nH]c5ccc(-c6ccc(OC)cc6)cc5c4CCN3C[C@H]2[C@H](C)O)cc1	25.1 µM (active)
Cc1ccc(C(=O)C(C(=O)/C=C/c2ccccc2)=C2SCCCS2)cc1	25.1 µM (active)
Cc1cc(C)c(OCCN2CCOCC2)c(Cl)c1	inactive
O=S(=O)(Nc1cccc(-c2nc3cccnc3s2)c1)c1ccc2c(c1)OCCO2	inactive
Cc1c(Cc2ccccc2)c(=O)oc2cc(O)cc(O)c12	inactive
CS(=O)(=O)N(Cc1ccccc1)c1ccc(C(=O)Nc2cccc(Cl)c2)cc1	17.8 µM (active)
Cc1ccc(Cl)c(OCCCCN(C)Cc2ccccc2)c1	28.2 µM (active)
O=S(=O)(NCCc1ccc(F)cc1)c1cccc2cccnc12	inactive
C#CC(=O)N(c1ccc(OC)cc1OC)C(C(=O)NC1CCCC1)c1cccs1 (stereo not drawn)	2.12 µM (active)
CC(=O)c1ccc(/N=c2\scc(C)n2C(C)C)cc1	inactive
CC(C)c1ccc(NC2=NN=C(c3cccs3)CS2)cc1	inactive
Cc1nc(-c2ccc(S(=O)(=O)Nc3cc(S(=O)(=O)N(C)C)ccc3C)s2)cs1	inactive
O=C(Cc1cccc2ccccc12)Nc1ccc(Br)cc1C(=O)O	inactive
COc1cccc(OC)c1C(=O)Nc1ccc(Br)c(C(=O)c2ccccc2)c1	inactive
COC(=O)Cc1c(C)c2cc3c(c(C)c2oc1=O)OCN(CCc1ccccc1F)C3	inactive

SMILES	Potency
Cc1cc2nc3c(O)nc(S)nc3nc2cc1NC(=O)C(F)(F)F	inactive
COc1cccc(/C=C/C(=O)Nc2ccccc2N2CCOCC2)c1	inactive
CC(=O)N/N=C/c1cc(C(C)C)cc(/C=N/NC(C)=O)c1O	inactive
CCc1cc(=O)oc2c(CN3CCCC3)c(O)c(Cl)cc12	inactive
CCCN(CCC)Cc1c(C(=O)N/N=C/C(C)=C\c2ccco2)nnn1-c1nonc1N	25.1 µM (active)
Cc1nccc2cc3[nH]c4ccccc4c3cc12	inactive
O=C(Nc1cccc(-c2nc3ncccc3o2)c1)c1sc2ccccc2c1Cl	17.8 µM (active)
O=C(O)c1cc(-c2ccc(/C=C3/SC(=S)N(Cc4ccccc4)C3=O)o2)ccc1Cl	inactive
CCCn1nc(NC(=O)C(C)C)c2cc3cc(OC)ccc3nc21	inactive
CCCCc1ccc(NC(=O)CSc2nc(=O)n(CCN(CC)CC)c3c2CCCC3)cc1	39.8 µM (active)
COc1ccc(C(=O)/C=C2\Sc3ccccc3N2C)cc1	inactive
Cc1ccccc1CNC(=O)c1ccccc1NS(C)(=O)=O	inactive
Cc1ccnc(NC(=O)c2cc3c(=O)oc4ccc(C)cc4c3s2)c1	20 µM (active)
C/C(=N\NC(=S)NCCc1ccccc1)c1ccc(Cl)cc1Cl	inactive
N#C/C(=C(/O)C(Cl)(Cl)Cl)c1nc2ccccc2[nH]1	inactive
CCCCCCN1C[C@H](n2cc(-c3ccc(F)cc3)nn2)[C@@H](O)C[C@@H]1c1ccc(C)cc1	39.8 µM (active)
CC(=O)Nc1nc2n(n1)C(c1ccccc1)C=C(c1ccccc1)N2 (stereo not drawn)	inactive
O=[N+]([O-])c1ccc(C2=NN(c3ccccc3)C(c3ccco3)C2)cc1 (stereo not drawn)	inactive
CC(C)(C)c1ccc(CN2N=Nc3ccccc3S2(=O)=O)cc1	39.8 µM (active)
CC(NCC(O)COCCC12CC3CC(CC(C3)C1)C2)c1ccccc1 (stereo not drawn)	39.8 µM (active)
COc1cc(N)ccc1Nc1c2ccccc2nc2ccccc12	inactive
CSc1ccc2c(c1)C(N1CCN(C)CC1)Cc1ccccc1S2 (stereo not drawn)	22.4 µM (active) and 31.6 µM (active)
O=C(Cn1ccc([N+](=O)[O-])n1)NCc1ccccc1	inactive
Cc1occc1C(=O)N/N=C/c1cccc2ccccc12	inactive
COc1ccc(C(C(=O)NC2CCCCC2)N(C(=O)CCl)c2ccc(C)cc2)cc1 (stereo not drawn)	7.08 µM (active)

SMILES	Potency
CCn1cc(C(=O)OC)c(=O)c2cc(S(=O)(=O)N(C)C3CCCCC3)ccc21	inactive
Cc1nc(NN)c2c3c(sc2n1)COC(C)(C)C3	inactive
CC1=NNC(=O)/C1=C\c1cn(-c2ccccc2)nc1-c1ccc(Cl)cc1	10 µM (active)
O=Cc1ccc(N2N=C(c3ccccc3)CC2c2ccccc2)cc1 (stereo not drawn)	inactive
O=C1OCCN1C(=O)[C@H]1[C@H](c2ccc(Cl)cc2)C(c2ccccc2)=NN1c1ccccc1	inactive
Cc1ccccc1CN(C)C1CCN(C)CC1	inactive
CCOC(=O)c1cc(C(=O)c2cc(Cl)ccc2O)coc1=N	inactive
COc1ccc(OC)c(NC(=O)c2c(NCc3ccc(OC)c(OC)c3)sc3c2CCC3)c1	39.8 µM (active)
CC(C)n1c(=N)c(C(=O)NCCc2ccccc2)cc2c(=O)n3ccccc3nc21	inactive
COc1ccc(CNC(=O)C(=O)NCC2OCCN2S(=O)(=O)c2cccs2)cc1 (stereo not drawn)	inactive
CCNC(=O)N1CCN(S(=O)(=O)c2ccc3c(c2)OCCCO3)CC1	inactive
COc1ccc(/N=C/C2=C(O)c3c(sc(C)c3C)N(C)S2(=O)=O)cc1	inactive
CCN(CC)CCCNC(=O)c1cc2c(-c3ccc(Cl)cc3)nn(C)c2s1	17.8 µM (active)
Cc1cc(C(=O)N/N=C/c2cccnc2)c2ccccc2n1	inactive
COc1cccc(/C=N/NC(=O)c2c(C)nc3ccc(Cl)cn23)c1OC	inactive
COc1ccccc1-c1cc(C(F)(F)F)nc(S(=O)(=O)CCCC(=O)Nc2cc(C)on2)n1	14.1 µM (active)
CCCn1c(=N)c(C(=O)NCc2cccnc2)cc2c(=O)n3cccc(C)c3nc21	inactive
Cc1cc2nc3ccc(N(C)C)cc3nc2cc1N	25.1 µM (active)
CCN1C(=O)c2cccc3c(S(=O)(=O)N4CCNCC4)ccc1c23	inactive
CCCCNC(=O)c1ccc(/C=C2\Oc3ccccc3N(C)C2=O)cc1	inactive
c1ccc2c3c(c(CN4CCCC4)cc2c1)COC3	inactive
COCCCN=C(S)N1CCN(c2nc(-c3cccc(OC)c3)cs2)CC1	inactive
CC(=O)NCc1ccc(C(=O)CCl)s1	16.8 µM (active)

— ChEMBL document CHEMBL1201862, “PubChem BioAssay data set” (2004)
